In a collection of fitness landscapes (doi:10.1016/j.celrep.2020.107928):
In all, about 81,000 sequences were measured (“one-hybrid fitness for binding parS DNA”: median about -0.17, highest 2% from about 0.51 on). Only a selection was taken, and the highest values are over-represented in it overall.

B1: Caulobacter ParB omega fusion; a variant is named by its letters at X, in order, B8GW30 (parent)
chain: MESVVVGEPGMSEGRRGLGRGLSALLGEVDAAPAQAPGEQLGGSREAPIEILQRNPDQPRRTFREEDLEDLSNSIREKGVLQPILVRPSPDTAGEYQIVAGERAWRAAQRAGLKTVPIMVRELDDLAVLEIGIIENVQRADLNVLEEALSYKVLMEKFERTQENIAQTIGKSXSHVANXMRLLXLPDEVQSYLVSGELTAXHARAIAAAADPVALAKQIIEGGLSVRETEALARKAPNLSAGKSKGGRPPRVKDTDTQALESDLSSVLGLDVSIDHRGSTGTLTITYATLEQLDDLCNRLTRGI

Variants of: B1
Experiment: one-hybrid fitness for binding parS DNA (scaled: cognate 1, non-cognate 0); higher = stronger binding
Settings: with parS DNA site
Outline: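 Pre- and post-selection plasmids were Illumina-sequenced, three replicate libraries were pooled, and any variant with under 10 reads was removed. The libraries were Caulobacter ParB with four specificity codons randomised, selected in E. coli USO through a HIS3 reporter whose site is 19 bp from the promoter. Cells grew 48 hours at 37°C on M9 without histidine, with 0.1 mM IPTG and 5 mM 3-AT. Fitness is the log change in variant-to-wild-type read ratio, rescaled against cognate and non-cognate.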

one-hybrid fitness for binding parS DNA, 0.969:
RHAG

one-hybrid fitness for binding parS DNA, 0.491:
RSHY

one-hybrid fitness for binding parS DNA, 0.876:
RHFG

one-hybrid fitness for binding parS DNA, 0.846:
RVDC

one-hybrid fitness for binding parS DNA, 0.4:
RTRH

one-hybrid fitness for binding parS DNA, 0.831:
RRFG

one-hybrid fitness for binding parS DNA, 0.301:
RNFA

one-hybrid fitness for binding parS DNA, 0.497:
RMWY

one-hybrid fitness for binding parS DNA, 0.945:
RLKG

one-hybrid fitness for binding parS DNA, 1.05:
RTWS

one-hybrid fitness for binding parS DNA, 0.371:
RNRN

one-hybrid fitness for binding parS DNA, 0.211:
RTPN

one-hybrid fitness for binding parS DNA, 0.46:
RCHY

one-hybrid fitness for binding parS DNA, 0.822:
RTPS

one-hybrid fitness for binding parS DNA, 0.947:
RVNC

one-hybrid fitness for binding parS DNA, 0.545:
RHDA

one-hybrid fitness for binding parS DNA, 0.426:
RAFN

one-hybrid fitness for binding parS DNA, 0.65:
RNIS

one-hybrid fitness for binding parS DNA, 0.93:
RSWG

one-hybrid fitness for binding parS DNA, ≤ 0.2:
RNIN
RNID
RNRP
RNCD
ELGN
PYSK
NITG
KRPK
EVIR
FSHN
RCFI
IRLE
PFDT
RPFA
RDFA
IFQR
PTLA
RHAD
RHFF
DYKT
SRQA
DEKR
SVMF
REFT
RSFH
RPFT
WLLH
REVI
SAPY
RMWR
RLWQ
RRWK
RTWQ
RLWR
RRWF
CQNS
QVGP
QTRM
ARLQ
CHSG
PFAT
QRRC
SRTM
KSRC
KFWG
RHWQ
RHWM
DFWG
KKLC
FRWG
IIKT
IYPT
DRGE
FVTP
HMNE
PPQC
RERK
DGKG
IFLY
DNYC
ALFC
REWG
RPWG
RSWF
RAWK
RDWG
NGLR
NTER
REFQ
WDSN
KYTC
TIAK
PMKR
RLVQ
RLVK
RLKP
QRLA
IESL
KWDD
RVNR
RVDF
RVNE
YLAV
CPVL
ANSF
GFRL
RRAR
RRAP
RRFM
RRFD
SKVG
CPAW
QCMI
DCNA
RHPA
DHNA
WLCT
EVML
IDCL
LAVM
TSYY
APPD
GVQC
TPMT
IMES
QKYV
NYKT
QTEY
RAAD
RAFP
RAAH
FSYG
WYKS
CKSM
QYLA
RTIH
RTIP
RTRP
RTLD
APQT
KERF
LPLK
GVFL
VTMY
RDTG
RTSD
RTPH
RTYD
RTYP

one-hybrid fitness for binding parS DNA, 0.544:
RTHY

one-hybrid fitness for binding parS DNA, 0.43:
RTLN

one-hybrid fitness for binding parS DNA, 0.22:
RTWD

one-hybrid fitness for binding parS DNA, 1.01:
RTLS
RTIS

one-hybrid fitness for binding parS DNA, 0.361:
RIWM

one-hybrid fitness for binding parS DNA, 0.422:
RTSN

one-hybrid fitness for binding parS DNA, 1.02:
RCWG
RAFS

one-hybrid fitness for binding parS DNA, 1.03:
RTWG

one-hybrid fitness for binding parS DNA, 0.58:
RHRA

one-hybrid fitness for binding parS DNA, 0.247:
RLKH

one-hybrid fitness for binding parS DNA, 0.377:
RHFY

one-hybrid fitness for binding parS DNA, 0.304:
RNCN

one-hybrid fitness for binding parS DNA, 0.271:
RTWP

one-hybrid fitness for binding parS DNA, 0.471:
RIWY

one-hybrid fitness for binding parS DNA, 0.952:
RKWG

one-hybrid fitness for binding parS DNA, 0.543:
RHNA

one-hybrid fitness for binding parS DNA, 0.258:
RVDM

one-hybrid fitness for binding parS DNA, 0.844:
RHWG

one-hybrid fitness for binding parS DNA, 1:
RAAS
RTYS

one-hybrid fitness for binding parS DNA, 0.995:
RLWG

one-hybrid fitness for binding parS DNA, 0.219:
RKWF

one-hybrid fitness for binding parS DNA, 0.35:
RAWM

one-hybrid fitness for binding parS DNA, 0.989:
RAWG

one-hybrid fitness for binding parS DNA, 0.383:
RSFN

one-hybrid fitness for binding parS DNA, 0.558:
RSFA

one-hybrid fitness for binding parS DNA, 0.751:
RSFT

one-hybrid fitness for binding parS DNA, 0.589:
RCFA

one-hybrid fitness for binding parS DNA, 0.298:
RWFA

one-hybrid fitness for binding parS DNA, 0.316:
RHIA

one-hybrid fitness for binding parS DNA, 0.202:
RHAH

one-hybrid fitness for binding parS DNA, 0.906:
RRWG

one-hybrid fitness for binding parS DNA, 0.991:
RMWG
RLVG

one-hybrid fitness for binding parS DNA, 0.938:
RTSS

one-hybrid fitness for binding parS DNA, 0.955:
RCFT

one-hybrid fitness for binding parS DNA, 0.393:
RKWY

one-hybrid fitness for binding parS DNA, 0.961:
RNRS

one-hybrid fitness for binding parS DNA, 0.985:
RIWG

one-hybrid fitness for binding parS DNA, 0.738:
RRAG

one-hybrid fitness for binding parS DNA, 0.275:
RTWF

one-hybrid fitness for binding parS DNA, 0.744:
RFWG

one-hybrid fitness for binding parS DNA, 0.201:
RCML

one-hybrid fitness for binding parS DNA, 0.562:
RHYA

one-hybrid fitness for binding parS DNA, 0.83:
RNCS
RTRS
